Results filed as inconclusive are left out. Where a call stands in place of a potency, no number is given. Activity calls are given as the source filed them. Unless noted, calls follow the shape of the dose curve; as a rule, active = well fitted curve in the direction sought with a large enough effect; inconclusive = small, poorly fitted or top-dose-only effect, or another doubt; inactive = no such curve, though single readings can be large; an effect the other way counts as inactive or inconclusive.
How the values were obtained:
[1] = Nrf2 qHTS screen for inhibitors: Validation (AID 493153; active = well fitted inhibition curve with a large enough effect in the main read-out, with a control signal flat, not every such curve was filed as active); conditions: Potency: luciferase luminescence; viability change: measured here: cytotoxicity max response
How it was run: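 A549 cells carrying ARE-firefly luciferase reporter, 5000 cells/well in 5% FBS OPTI-MEM, treated with compound over a concentration series for 18-24 h at 37 C. Luciferase luminescence gave Nrf2 activity; CellTiter-Fluor fluorescence gave viability.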

[2] = qHTS for Inhibitors of Cell Surface uPA Generation: Validation Assay (AID 493164)
How it was run: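 RAW 264.7 cells (4000/well) were plated overnight, then exposed for 18 h at 37 C, 5% CO2 to compounds in a 7-point 1:5 titration (2.45 nM–38.3 uM final). Intracellular ATP was read by ATP-Lite luminescence.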

[3] = biological target: Galactokinase (Homo sapiens) (UniProt P51570); test: qHTS Validation Assay for Inhibitors of Human Galactokinase (GALK) (AID 493189)
How it was run: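 Inhibition was measured as remaining ATP, detected by luciferase luminescence after a 1 h room-temperature reaction. Final conditions: 5 nM GALK, 100 uM galactose, 35 uM ATP, pH 8.0 HEPES buffer.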

[4] = Validation screen for small molecules that induce DNA re-replication in SW480 colon adenocarcinoma cells (AID 504364)
How it was run: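 SW480 cells (250/well) exposed 48 h at 37 C, 5% CO2, then Hoechst-stained 40 min. Nuclear DNA content imaged by fluorescence scanning (405 nm excitation, 500-530 nm emission); re-replication scored as increased nuclei with elevated intensity.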

[5] = biological target: Phosphoglycerate kinase, glycosomal (Trypanosoma brucei brucei) (UniProt P07378); test: qHTS Validation Assay to Find Inhibitors of Phosphoglycerate Kinase (AID 504547); also: potency is read from the fitted curve at half-maximal effect
How it was run: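 Inhibition of the enzyme is judged by a Kinase-Glo Plus luminescent signal following a one-hour incubation at room temperature. Because 1,3-BPG is unstable, it is made in situ by GAPDH at 100nM final; no-PGK wells define the baseline.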

[6] = biological target: phosphoglycerate mutase (Leishmania major) (UniProt Q4Q090); test: qHTS Validation Assay to Find Inhibitors of Phosphoglycerate Mutase (AID 504548); conditions: Potency: inhibition qHTS; also: series mostly up to about 58 µM
How it was run: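 Lm PGAM 1.25nM final; 100 mM TEA pH 7.6, 5 mM MgCl2, 0.01% Tween-20; 45 min RT; Kinase-GloPlus, 10 min; end-point luminescence. Enzyme-free wells as negative controls.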

[7] = biological target: Ubiquitin carboxyl-terminal hydrolase 1 (Homo sapiens) (UniProt O94782); test: Inhibitors of USP1/UAF1: Pilot qHTS (AID 504865); also: nearly all actives have a fitted effect of over 35% in size; also: potency is read from the fitted curve at half-maximal effect
How it was run: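 Deubiquitinase activity followed as kinetic rhodamine fluorescence release from 150 nM Ub-Rho. 1 nM USP1/UAF1 with compound, after 15 min room-temperature preincubation, in HEPES pH 7.8 buffer containing TCEP, EDTA, BSA and Tween-20.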

[8] = qHTS for Inhibitors of ATXN expression: Validation of Cytotoxic Assay (AID 588349)
How it was run: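 HEK293 cells treated with titrated compound for 72 hr at 37 degrees C; viability read as intracellular ATP by CellTiter Glo luminescence.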

[9] = qHTS for Inhibitors of ATXN expression: Validation (AID 588378); also: nearly all actives have a fitted effect of over 75% in size; also: potency is read from the fitted curve at half-maximal effect
How it was run: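 Luciferase luminescence (Bright-Glo) from an ATXN2-FFLuc HEK293 line after 24 h compound exposure at 37 °C, preceded by a CellTiter-Fluor fluorescence viability read. Serial dilutions of a reference ATXN2 inhibitor and a luciferase inhibitor served as controls.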

[10] = biological target: Peptidyl-prolyl cis-trans isomerase NIMA-interacting 1 (Homo sapiens) (UniProt Q13526); test: qHTS Validation Assay to Find Inhibitors of Pin1 (AID 504536; active = well fitted inhibition curve with a large enough effect in the polarisation, with a control signal flat, not every such curve was filed as active; the % refers to the polarisation)
How it was run: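 Fluorescence polarization competition: compounds (titration) displace HiFluor-488-labeled Pin1-1b peptide from Pin1 (0.3 uM final) in pH 7.5 HEPES buffer with DTT, 10 min at room temperature; %Activity normalized to no-enzyme wells, curves fitted.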

[11] = biological target: DNA dC->dU-editing enzyme APOBEC-3G (Homo sapiens) (UniProt Q9HC16); test: qHTS for inhibitors of Vif-A3G interactions: Validation (AID 588379)
How it was run: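 HeLa cells stably expressing Vif and A3G-eYFP, 700 cells/well, incubated overnight at 37 deg C, then exposed to compound overnight at 37 deg C. Inhibition of Vif-mediated degradation read as increased yellow fluorescence (Ex 488/Em 500-530) by laser-scanning cytometry.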

[12] = biological target: Estrogen receptor (Homo sapiens) (UniProt P03372); test: qHTS assay for small molecule agonists of estrogen receptor alpha signaling (AID 588514; calls by dose curve; also: potency is read from the fitted curve at half-maximal effect; nearly all actives have a fitted effect of over 70% in size)
How it was run: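 ER-alpha-UAS-bla GripTite HEK293 cells, 5000/well in 2% charcoal/dextran-stripped FBS medium, treated with compound titrations 18 h at 37 C. CCF4 beta-lactamase read by fluorescence after 2 h RT; normalised to 20 nM 17-beta-estradiol (100%) and DMSO (0%), Hill fit for EC50 and efficacy.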

[13] = biological target: Glucocorticoid receptor (Homo sapiens) (UniProt P04150); test: qHTS assay for small molecule antagonists of glucocorticoid receptor signaling (AID 588533; active = well fitted inhibition curve with a large enough effect in the signal ratio, with a control signal flat, not every such curve was filed as active; the % refers to the signal ratio;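 also: cells stimulated with 2 nM dexamethasone as agonist; potency is read from the fitted curve at half-maximal effect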)
How it was run: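 Antagonist-mode qHTS: compound titrations added to GRE-bla HeLa cells, then dexamethasone 2 nM final; 18 h, 37 C. CCF4 FRET fluorescence normalized to dexamethasone and DMSO; IC50 from Hill fit.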

Sequence of Phosphoglycerate kinase, glycosomal (Trypanosoma brucei brucei) (P07378 whole entry, looked up): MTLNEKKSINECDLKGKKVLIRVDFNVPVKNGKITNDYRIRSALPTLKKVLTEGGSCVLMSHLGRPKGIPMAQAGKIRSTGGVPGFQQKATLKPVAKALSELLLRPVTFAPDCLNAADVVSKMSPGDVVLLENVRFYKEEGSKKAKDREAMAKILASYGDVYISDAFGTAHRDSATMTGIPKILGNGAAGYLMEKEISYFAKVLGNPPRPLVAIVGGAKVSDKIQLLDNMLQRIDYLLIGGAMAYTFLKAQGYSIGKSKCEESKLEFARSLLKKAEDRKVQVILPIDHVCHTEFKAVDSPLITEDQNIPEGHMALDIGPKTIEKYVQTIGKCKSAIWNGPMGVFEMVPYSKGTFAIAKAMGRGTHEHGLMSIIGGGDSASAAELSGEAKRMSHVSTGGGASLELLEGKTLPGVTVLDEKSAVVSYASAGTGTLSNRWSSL
Sequence of Peptidyl-prolyl cis-trans isomerase NIMA-interacting 1 (Homo sapiens) (Q13526 whole entry, looked up): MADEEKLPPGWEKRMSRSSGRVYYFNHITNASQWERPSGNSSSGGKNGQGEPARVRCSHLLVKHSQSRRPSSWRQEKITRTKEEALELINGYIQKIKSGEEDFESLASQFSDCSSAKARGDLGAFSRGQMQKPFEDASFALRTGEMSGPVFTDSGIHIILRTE
Sequence of Ubiquitin carboxyl-terminal hydrolase 1 (Homo sapiens) (O94782 whole entry, looked up): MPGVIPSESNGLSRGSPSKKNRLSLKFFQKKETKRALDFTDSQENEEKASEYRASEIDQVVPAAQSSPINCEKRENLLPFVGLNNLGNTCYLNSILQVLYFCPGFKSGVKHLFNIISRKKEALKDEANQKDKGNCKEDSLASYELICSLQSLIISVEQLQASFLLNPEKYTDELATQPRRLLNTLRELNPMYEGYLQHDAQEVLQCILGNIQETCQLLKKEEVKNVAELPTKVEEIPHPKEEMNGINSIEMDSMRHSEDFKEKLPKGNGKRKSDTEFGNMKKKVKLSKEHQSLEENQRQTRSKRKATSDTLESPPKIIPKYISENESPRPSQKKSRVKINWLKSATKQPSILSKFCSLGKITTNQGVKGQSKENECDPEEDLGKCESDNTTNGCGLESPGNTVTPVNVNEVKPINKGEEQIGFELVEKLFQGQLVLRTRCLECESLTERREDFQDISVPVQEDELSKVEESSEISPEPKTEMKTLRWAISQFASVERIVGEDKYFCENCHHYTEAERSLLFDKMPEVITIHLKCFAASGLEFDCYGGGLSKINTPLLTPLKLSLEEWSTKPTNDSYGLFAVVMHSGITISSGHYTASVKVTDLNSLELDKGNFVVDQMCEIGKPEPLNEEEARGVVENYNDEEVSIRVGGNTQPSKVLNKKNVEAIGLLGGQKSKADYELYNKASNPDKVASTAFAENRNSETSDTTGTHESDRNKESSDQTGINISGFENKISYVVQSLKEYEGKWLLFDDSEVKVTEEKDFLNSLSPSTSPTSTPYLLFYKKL
Sequence of phosphoglycerate mutase (Leishmania major) (Q4Q090 1-553): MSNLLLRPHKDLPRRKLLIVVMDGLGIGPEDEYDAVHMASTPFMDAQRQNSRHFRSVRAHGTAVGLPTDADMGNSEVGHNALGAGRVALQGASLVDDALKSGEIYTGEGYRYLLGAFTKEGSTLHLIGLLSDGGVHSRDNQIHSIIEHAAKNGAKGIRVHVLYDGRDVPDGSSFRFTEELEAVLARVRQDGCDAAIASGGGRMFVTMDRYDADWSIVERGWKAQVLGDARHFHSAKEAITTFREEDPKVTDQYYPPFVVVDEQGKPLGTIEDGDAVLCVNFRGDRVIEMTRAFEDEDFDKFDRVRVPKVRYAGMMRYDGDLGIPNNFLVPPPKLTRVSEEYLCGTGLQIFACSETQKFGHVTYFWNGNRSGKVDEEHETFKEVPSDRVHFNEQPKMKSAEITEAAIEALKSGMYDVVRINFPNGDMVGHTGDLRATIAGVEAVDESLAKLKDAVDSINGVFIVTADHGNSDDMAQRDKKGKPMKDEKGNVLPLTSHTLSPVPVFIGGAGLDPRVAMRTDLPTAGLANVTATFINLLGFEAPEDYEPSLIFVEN
Sequence of Galactokinase (Homo sapiens) (P51570 whole entry, looked up): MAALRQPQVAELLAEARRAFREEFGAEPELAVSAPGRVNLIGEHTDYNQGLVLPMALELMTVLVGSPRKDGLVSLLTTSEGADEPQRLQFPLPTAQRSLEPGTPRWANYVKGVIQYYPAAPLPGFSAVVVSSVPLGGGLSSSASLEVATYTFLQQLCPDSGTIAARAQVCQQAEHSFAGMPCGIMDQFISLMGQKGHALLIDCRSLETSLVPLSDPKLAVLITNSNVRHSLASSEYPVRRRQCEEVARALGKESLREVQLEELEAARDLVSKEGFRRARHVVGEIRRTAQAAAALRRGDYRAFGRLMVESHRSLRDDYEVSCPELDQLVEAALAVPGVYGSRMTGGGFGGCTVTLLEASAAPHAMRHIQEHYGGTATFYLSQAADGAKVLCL
Sequence of DNA dC->dU-editing enzyme APOBEC-3G (Homo sapiens) (Q9HC16 whole entry, looked up): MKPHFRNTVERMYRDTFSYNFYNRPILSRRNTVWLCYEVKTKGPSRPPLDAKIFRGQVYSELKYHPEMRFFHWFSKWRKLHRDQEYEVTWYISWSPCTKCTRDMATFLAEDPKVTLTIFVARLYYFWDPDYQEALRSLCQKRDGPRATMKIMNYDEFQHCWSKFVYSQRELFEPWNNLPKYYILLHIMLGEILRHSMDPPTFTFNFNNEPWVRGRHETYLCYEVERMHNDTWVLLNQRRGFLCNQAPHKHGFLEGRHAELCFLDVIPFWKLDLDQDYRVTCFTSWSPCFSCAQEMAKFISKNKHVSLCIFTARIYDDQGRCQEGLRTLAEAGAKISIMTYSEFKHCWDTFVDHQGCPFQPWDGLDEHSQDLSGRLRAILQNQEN
Sequence of Estrogen receptor (Homo sapiens) (P03372 whole entry, looked up): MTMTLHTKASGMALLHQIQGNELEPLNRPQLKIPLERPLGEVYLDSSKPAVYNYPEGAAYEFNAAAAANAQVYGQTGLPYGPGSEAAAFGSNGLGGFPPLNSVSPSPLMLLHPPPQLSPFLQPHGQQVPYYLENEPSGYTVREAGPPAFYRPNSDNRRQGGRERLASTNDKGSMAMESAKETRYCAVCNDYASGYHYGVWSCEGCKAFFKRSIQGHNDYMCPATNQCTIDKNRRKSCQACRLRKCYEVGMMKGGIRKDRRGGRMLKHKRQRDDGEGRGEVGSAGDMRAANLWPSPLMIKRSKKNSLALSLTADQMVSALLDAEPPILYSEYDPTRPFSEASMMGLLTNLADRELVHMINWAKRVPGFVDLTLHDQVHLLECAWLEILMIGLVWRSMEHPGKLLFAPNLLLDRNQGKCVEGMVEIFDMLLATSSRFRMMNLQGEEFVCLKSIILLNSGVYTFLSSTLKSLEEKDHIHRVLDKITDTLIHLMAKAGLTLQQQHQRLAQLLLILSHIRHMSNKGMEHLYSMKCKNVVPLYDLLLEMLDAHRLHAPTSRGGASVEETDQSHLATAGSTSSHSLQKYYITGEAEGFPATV
Sequence of Glucocorticoid receptor (Homo sapiens) (P04150 whole entry, looked up): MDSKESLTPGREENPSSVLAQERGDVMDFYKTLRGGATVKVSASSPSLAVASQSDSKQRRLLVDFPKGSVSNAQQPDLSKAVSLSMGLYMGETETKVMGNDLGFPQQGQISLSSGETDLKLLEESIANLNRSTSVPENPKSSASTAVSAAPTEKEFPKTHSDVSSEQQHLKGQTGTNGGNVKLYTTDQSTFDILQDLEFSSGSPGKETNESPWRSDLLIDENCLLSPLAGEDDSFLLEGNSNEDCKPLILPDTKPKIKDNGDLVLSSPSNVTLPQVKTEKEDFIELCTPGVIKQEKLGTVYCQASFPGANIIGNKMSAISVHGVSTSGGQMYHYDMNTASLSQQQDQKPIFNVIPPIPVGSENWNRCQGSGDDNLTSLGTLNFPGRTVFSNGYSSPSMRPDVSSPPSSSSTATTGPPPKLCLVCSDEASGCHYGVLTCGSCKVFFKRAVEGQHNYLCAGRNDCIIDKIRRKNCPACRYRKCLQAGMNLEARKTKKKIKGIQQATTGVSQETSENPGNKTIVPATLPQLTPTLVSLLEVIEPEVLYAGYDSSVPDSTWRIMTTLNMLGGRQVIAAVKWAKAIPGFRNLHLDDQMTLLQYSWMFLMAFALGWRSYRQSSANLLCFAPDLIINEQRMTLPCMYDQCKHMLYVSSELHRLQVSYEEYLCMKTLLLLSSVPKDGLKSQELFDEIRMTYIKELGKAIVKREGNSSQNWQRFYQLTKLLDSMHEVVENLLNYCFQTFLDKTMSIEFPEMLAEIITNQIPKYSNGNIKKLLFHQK

| Compound | Potency [1] | viability change [1] [%] | outcome [2] | Potency [3] | Potency [4] | Potency [5] | Potency [6] | Potency [7] | Potency [8] | Potency [9] | Potency [10] | Potency [11] | Potency [12] | Potency [13] |
| --- | --- | --- | --- | --- | --- | --- | --- | --- | --- | --- | --- | --- | --- | --- |
| Nc1ccc(CCNc2ncnc3c2ncn3C2OC(CO)C(O)C2O)cc1 (stereo unspecified) | inactive | 5.22 | inactive | inactive | inactive | inactive | inactive | inactive | inactive | inactive | – | – | – | – |
| N=S(=O)(O)Cc1noc2ccccc12 | inactive | 0.163 | inactive | inactive | inactive | inactive | inactive | inactive | inactive | inactive | – | – | – | – |
| O=C(O)c1ccccc1Nc1cccc(OCc2ccc3ccccc3n2)c1 | inactive | -13.9 | inactive | inactive | inactive | – | inactive | – | inactive | inactive | inactive | inactive | – | – |
| S=C(S)N1CCCC1 | inactive | -3.57 | inactive | inactive | inactive | inactive | inactive | inactive | inactive | inactive | – | – | – | – |
| C=CCN1CCc2cc(O)c(O)cc2C(c2ccccc2)C1 (stereo unspecified) | inactive | -2.64 | inactive | inactive | inactive | inactive | inactive | inactive | – | – | – | – | – | – |
| O=c1[nH]ccc2c(O)cccc12 | inactive | -2.46 | inactive | inactive | inactive | inactive | inactive | inactive | inactive | inactive | – | – | – | – |
| CN1CCCC1CCOC(C)(c1ccccc1)c1ccc(Cl)cc1 (stereo unspecified) | inactive | -0.239 | inactive | inactive | inactive | inactive | inactive | inactive | – | 12.6 µM (active) | – | – | – | – |
| CC(=O)O[C@H]1CC2(C)[C@@H](C[C@@H](O)[C@H]3[C@@]4(C)CC[C@@H](O)[C@@H](C)[C@@H]4CC[C@@]32C)C1=C(CCC=C(C)C)C(=O)O (stereo partly specified) | inactive | -4.76 | inactive | inactive | inactive | inactive | inactive | inactive | inactive | inactive | – | – | – | – |
| CC(N)(C(=O)O)c1ccc(C(=O)O)cc1 (stereo unspecified) | inactive | 1.94 | inactive | inactive | inactive | inactive | inactive | inactive | inactive | inactive | – | – | – | – |
| CCCCCC[C@@H]([C@@H](C)O)n1cnc2c(N)ncnc21 | inactive | 0.22 | inactive | inactive | inactive | inactive | inactive | – | inactive | inactive | – | inactive | – | – |
| c1ccc(C(NCc2cccnc2)(c2ccccc2)c2ccccc2)cc1 | inactive | 7.92 | inactive | – | – | inactive | inactive | – | – | – | inactive | – | – | – |
| C=CCN1CCc2c(cc(O)c(O)c2Cl)C(c2ccccc2)C1 (stereo unspecified) | inactive | -2.43 | inactive | inactive | – | – | inactive | inactive | – | – | inactive | – | – | – |
| Nc1nc2c(nc(Br)n2C2OC3COP(=O)(O)O[C@@H]3C2O)c(=O)[nH]1 (stereo partly specified) | inactive | 2.34 | inactive | – | – | inactive | inactive | inactive | inactive | inactive | inactive | – | – | – |
| COc1cccc(OC)c1OCCNCC1CSc2ccccc2O1 (stereo unspecified) | inactive | -8.63 | inactive | inactive | – | inactive | inactive | – | – | – | inactive | – | – | – |
| COc1ccc(C(=O)NCc2cccnc2)cc1C(=O)NCc1cccnc1 | inactive | -5.34 | inactive | inactive | inactive | inactive | inactive | – | inactive | inactive | – | – | – | – |
| O=C1Cc2c([nH]c3ccc(Br)cc23)-c2ccccc2N1 | inactive | 3.96 | inactive | inactive | – | inactive | inactive | inactive | – | – | – | – | – | – |
| N[C@H](C(=O)O)c1cc(O)cc(O)c1 | inactive | 13.1 | inactive | inactive | inactive | – | inactive | – | inactive | inactive | – | inactive | – | – |
| N#C/C(=C\c1ccc(O)c(O)c1)C(=O)NCCc1ccccc1 | inactive | -10.3 | inactive | inactive | – | inactive | inactive | inactive | – | inactive | – | – | – | – |
| NC(=Nc1ccccc1)NC(=O)c1nc(Cl)c(N)nc1N | inactive | -16.8 | inactive | inactive | – | inactive | inactive | inactive | – | inactive | inactive | – | – | – |
| COc1cc(/C=C(\C#N)C(=O)c2ccc(O)c(O)c2)cc(I)c1O | inactive | -22 | inactive | – | inactive | 2.13 µM (active) | inactive | 50.1 µM (active) | – | inactive | – | – | – | – |
| CCCn1c(=O)c2[nH]c(C3CCCC3)nc2n(CCC)c1=O | inactive | -6.17 | inactive | inactive | – | inactive | inactive | – | inactive | inactive | inactive | inactive | – | – |
| Oc1ccc(/C=C/c2ccc(/C=C/c3ccc(O)cc3)c(Br)c2)cc1 | inactive | 2.12 | inactive | – | – | inactive | inactive | inactive | – | – | inactive | – | – | – |
| CCCc1c(-c2ccc(O)cc2)nn(-c2ccc(O)cc2)c1-c1ccc(O)cc1 | inactive | -5.33 | inactive | inactive | inactive | inactive | inactive | – | – | – | – | inactive | 0.0112 µM (active) | 28.2 µM (active) |
| Nc1ccc(-c2ccc3ccccc3n2)cc1 | inactive | -6.75 | inactive | inactive | – | inactive | inactive | inactive | inactive | – | inactive | – | – | – |
| Nc1ccc(N2C(=O)c3ccccc3C2=O)c(Cl)c1 | inactive | -6.09 | inactive | inactive | inactive | inactive | inactive | – | inactive | inactive | – | – | – | – |

— PubChem BioAssay (NCATS)
